In PubChem BioAssay (NCI):
About 83,000 compounds went through this panel and 20% of them were active in at least one assay; those are over-represented in the sample as a whole.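 A percent growth of 40 corresponds to 60% growth inhibition; 0 means no net growth; -100 means all cells died. Active threshold: below 10.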 Unmarked numbers belong to inactive results. Calls of active or inactive are those of the source.

Tests used:
Assay in all cases: NCI-60 one-dose screen, 48 h (100 = growth as untreated, 0 = no growth, -100 = all killed)
Details in all cases: 10 µM unless noted
T-47D breast = test system: T-47D breast
BT-549 breast = test system: BT-549 breast
MDA-MB-435 melanoma = test system: MDA-MB-435 melanoma
SW-620 colon = test system: SW-620 colon
MCF7 breast = test system: MCF7 breast
HCT-116 colon = test system: HCT-116 colon
HCC-2998 colon = test system: HCC-2998 colon
KM12 colon = test system: KM12 colon

Row | SMILES | growth (T-47D breast) | growth (BT-549 breast) | growth (MDA-MB-435 melanoma) | growth (SW-620 colon) | growth (MCF7 breast) | growth (HCT-116 colon) | growth (HCC-2998 colon) | growth (KM12 colon)
1 | CSc1ncnc2c1ncn2C1CCCO1 (configuration not stated) | 107% | 102% | 101% | 116% | 104% | 101% | 113% | 110%
2 | COc1ccc(-c2cc(-c3cccnc3)nc3sc4c(=O)n(-c5ccc(C)cc5)nnc4c23)cc1OC | 99.3% | 103% | 99.3% | 94.4% | 99.7% | 95% | 109% | 103%
3 | CCCCCCCCCCCCCC(=O)C(C)N (configuration not stated) | -30.2% (active) | 66.9% | 78.5% | 80.4% | 34% | 59.2% | 55.1% | 22.1%
4 | O=C1CC(c2nc3ccccc3s2)CN1C1CCCCC1 (configuration not stated) | 88.2% | 97.1% | 107% | 107% | 89.1% | 108% | 95.2% | 98%
5 | Cc1ccc2c(c1)C(=O)c1c-2c(OCCCN(C)C)nc2ccccc12 | 63.4% | 71.5% | -32.1% (active) | -57.3% (active) | -75.8% (active) | 21% | -15.2% (active) | -46.4% (active)
6 | O=c1cc(-c2ccccc2)[nH]c2ccccc12 | 47.9% | -12.2% (active) | -16.8% (active) | 29.8% | 15.6% | 25.1% | 18.5% | 12.7%
7 | CCOC(=O)c1c2c(n3ccc(NC(=O)CCN4CCOCC4)cc13)C(=O)c1ncccc1C2=O | 32.6% | 58.3% | 19.4% | 37.2% | -31.7% (active) | 21.8% | 42.5% | 46.2%
8 | O=C(O)c1c([N+](=O)[O-])cnc2ccccc12 | 83.5% | 96.7% | 102% | 101% | 93% | 97.5% | 100% | 111%
9 | Nc1c(C(=O)Nc2ccccc2Cl)sc2nc3c(cc12)CCCCCC3 | 41.4% | 39.8% | -16.1% (active) | 34.3% | 13.8% | 19.2% | 33% | 29.2%
10 | Cc1ccc(S(=O)(=O)n2cc(-c3csc(-c4cn(C)c5ncccc45)n3)c3ccccc32)cc1 | 24.4% | 66.9% | 3.65% (active) | 40% | 19.8% | 36% | 88.4% | 29.3%
11 | COc1ccc(CNc2nccnn2)cc1 | 105% | 114% | 102% | 104% | 99.4% | 101% | 98.7% | 99.3%
12 | O=C(COc1cccc(/C=C2/Oc3ccccc3C2=O)c1)Nc1nccs1 | 166% | 87.9% | 103% | 97.2% | 54.4% | 73.9% | 105% | 4.37% (active)
13 | C=CC[N+]1(CC)CCN=C1CCCCCCCCCCCCCCCCC (configuration not stated) | -62.9% (active) | -75.9% (active) | -85% (active) | -89.7% (active) | -81.7% (active) | -100% (active) | -73.5% (active) | -97.9% (active)
14 | CCN(CC)CCCC(C)N/C(=C1\C(=O)NC(=O)\C1=C(/NC(C)CCCN(CC)CC)c1cccc(OC)c1)c1cccc(OC)c1 (configuration not stated) | 48.6% | 2.98% (active) | -81.6% (active) | 0.116% (active) | 0.0378% (active) | 2.62% (active) | -89.2% (active) | 1.06% (active)
15 | CNC(=S)N/N=C/CSC/C=N/NC(=S)NC | 33.2% | 96.8% | 81.7% | 64.5% | 3.33% (active) | 63.3% | 97.6% | 75.9%
16 | COc1cc(-c2nc3ccccc3s2)ccc1NC(=O)COc1ccc(Cl)cc1 | 23% | 87.6% | 72% | 87.6% | 40.4% | 44.9% | 85.1% | 45.6%
17 | CSc1[nH]c2ncnc(N)c2c1C#N | 97.3% | 85.9% | 102% | 128% | 100% | 102% | 108% | 122%
18 | CCOC(=O)N1CCN(c2nc(Nc3cc(C)[nH]n3)c3ccccc3n2)CC1 | 37.4% | 56.8% | 14% | 41.8% | 27.5% | 34.1% | 69% | 21.4%
19 | O=C1Nc2ccccc2C12CC(c1ccccc1)=NN2 (configuration not stated) | 60% | 64.4% | -24.9% (active) | 27.7% | 19.1% | 29.4% | 75.6% | 43.3%
20 | C=C1CCC2C3(C)COC(C)(C)OC3CCC2(C)C1C/C=C1/C(=O)OCC1OC(C)=O (configuration not stated) | 27.7% | 52.9% | 27.1% | -38.8% (active) | 16.5% | -21.1% (active) | 100% | 10.1%
21 | CCN(CC)CC#CCOC(=O)[C@]1(C)CCC[C@@]2(C)[C@H]1CC(C=O)=C1C=C(C(C)C)CC[C@@H]12 | 41.8% | 53% | 76.4% | 57.2% | 68.1% | 36.1% | 94.6% | 55.3%
22 | O=C1O[C@H]([C@H](O)CO)C(O)=C1O | 114% | 93.1% | 106% | 87.3% | 103% | 98.2% | 98.3% | 103%
23 | CC(=O)O[C@H]1CC[C@]2(C)[C@H]3CC[C@@H]4[C@H]5[C@H](C(C)C)CC[C@]5(C(=O)OCC(CO)(CO)N=C(N)N)CC[C@@]4(C)[C@]3(C)CC[C@H]2C1(C)C | 44.6% | 108% | 22.6% | -71.5% (active) | 4.01% (active) | -76.1% (active) | -60.9% (active) | 17.4%
24 | CCCCCn1cnc2c(=S)nc[nH]c21 | 90.8% | 129% | 105% | 97.8% | 98.4% | 106% | 122% | 109%
25 | CCOC(=S)SCc1ccc(Cl)cc1 | 120% | 96.3% | 101% | 101% | 103% | 92.3% | 131% | 108%
26 | CCN(CC)CC(O)CNc1c2ccc([N+](=O)[O-])cc2nc2cc(OC)c(OC)cc12 (configuration not stated) | -27.9% (active) | -69.8% (active) | -88.4% (active) | 4.13% (active) | -22.9% (active) | -23.5% (active) | -68.2% (active) | -37.5% (active)
27 | CN(C)c1ccc(/C=C\C2=[N+](C)c3ccccc3C2(C)C)cc1 | 0.627% (active) | -4.12% (active) | 3.88% (active) | 10.3% | 3.95% (active) | 7.97% (active) | 23.4% | -21.1% (active)
28 | CC[C@H](CO)Nc1nc(NCc2ccccc2)n2ncc(C(C)C)c2n1 | 28.3% | -28.1% (active) | 11.3% | 1.96% (active) | 2.6% (active) | 13.7% | -27.9% (active) | 1.41% (active)
29 | CC/C=C\C[C@H](O)C/C=C1/C(=O)C=C[C@@H]1C/C=C\CCCC(=O)OC(C)C | 6.79% (active) | -18.3% (active) | 2.16% (active) | 0.553% (active) | 3.64% (active) | -70.1% (active) | -88% (active) | -62.2% (active)
